Reference: PubChem BioAssay (NCI)
The panel holds about 83,000 compounds, 20% with a hit somewhere; the sample as a whole holds those more often.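 Compound tested at a single concentration for 48 hours in 96-well plates; a percent growth value below 10 was scored as active.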 Calls of active or inactive are those of the source.

tested on: HL-60(TB) leukemia; assay: NCI-60 one-dose screen, 48 h (100 = growth as untreated, 0 = no growth, -100 = all killed); details: 10 µM unless noted

| Structure (SMILES) | growth |
| --- | --- |
| CCCn1cnc2c(c1=N)C(c1ccc(OC)cc1)c1sc3c(CC)cccc3c1O2 (stereo unspecified) | -12.9% (active) |
| COc1ccc(NC(=O)[C@H](C)N)cc1C(=O)Nc1cccc(-c2cc(=O)c3c(OC)c(OC)c(OC)cc3o2)c1 | 58.9% (inactive) |
| O=C(N/N=C\c1ccc([N+](=O)[O-])cc1)c1ccc2nc(-c3ccc(Br)cc3)[nH]c2c1 | 1.86% (active) |
| N#Cc1cn(Cc2ccc(Cl)cc2Cl)c(C(=O)c2ccc(Br)cc2)c1N | 96.6% (inactive) |
| CN(C)CCCOc1ccc2c(c1)CN(C(=O)c1cc(C(=O)N3Cc4cccc(F)c4C3)ccc1O)C2 | 107% (inactive) |
| N#Cc1c(-c2ccc(Cl)cc2)nc(SCc2ccccc2)nc1N1CCNCC1 | 1.3% (active) |
| Brc1cccc(-c2cc(-c3ccc4c(c3)OC=CO4)[nH]n2)c1 | 14.7% (inactive) |
| Oc1[nH]c2ccc(Cl)cc2c1N=Nc1nc(N=Nc2c(O)[nH]c3ccc(Cl)cc23)nc(N2CCOCC2)n1 | 72.2% (inactive) |
| COc1ccccc1/C=C1\Oc2ccc(O)c(O)c2C1=O | 76.1% (inactive) |
| CCCCCc1ccc(S(=O)(=O)Nc2cc(-c3csc(N)n3)ccc2OC)cc1 | 60.8% (inactive) |
| Cc1ccc(S(=O)(=O)N/N=C/c2cn(-c3ccc(F)cc3)nc2-c2ccc(S(C)(=O)=O)cc2)cc1 | 97.5% (inactive) |
| Fc1ccccc1/C=C(/C1=NCCN1)n1cnc2ccccc21 | 94.5% (inactive) |
| Cc1ccc(C(=O)CSc2nc3ccccc3c(=O)n2C)cc1 | 87.4% (inactive) |
| Cc1ccc(C)c(NC2=C(Cl)C(=O)c3nc(C)ccc3C2=O)c1 | -25.8% (active) |
| CC(C)c1nn(-c2ccccc2)c(N2CCCCC2)c1/C=N/NC(N)=S | 98.4% (inactive) |
| COc1ccc([C@@H]2C(=O)N(c3cc(OC)c(OC)c(OC)c3)[C@H]2c2ccc(OC)c(O)c2)cc1 | 2.64% (active) |
| CCOC(=O)C1=NNC(c2ccc(Cl)cc2)C1C(=O)N1C(=S)NC(=O)C1CC(C)C (stereo unspecified) | 106% (inactive) |
| CCNC(=O)N1CCc2cc(OC)c(OCCc3ccc(OC)cc3)cc2C1c1ccc([N+](=O)[O-])cc1C (stereo unspecified) | 14% (inactive) |

| Structure (SMILES) | growth |
| --- | --- |
| O=C1/C(=C/C2=Cc3ccccc3OC2)SC(=S)N1c1ccc(F)cc1 | 95.2% (inactive) |
| C#C[C@]1(O)CC[C@H]2[C@@H]3CC=C4c5sc(N6CCN(C)CC6)nc5CC[C@]4(C)[C@H]3CC[C@@]21C | 6.2% (active) |
| C#C[C@]1(O)CC[C@H]2[C@@H]3CC=C4c5sc(-c6ccc(C)cc6)nc5CC[C@]4(C)[C@H]3CC[C@@]21C | -2.49% (active) |
| Cn1cc(-c2cc3ncnc(Nc4ccc(NC(=O)Nc5cc(C(C)(C)C)on5)cc4)c3s2)cn1 | 13.6% (inactive) |
| NS(=O)(=O)c1ccc(Nc2nc(SCc3ccccc3)nc3ccccc23)cc1 | 60.5% (inactive) |
| CNC(=O)c1cc(Oc2ccc3nc(NC(=O)c4cc(N5CCOCC5)cc(C(F)(F)F)c4)sc3c2)ccn1 | 68% (inactive) |
| CCc1cc(OC(=O)N2CCN(CCC(C)(COC(C)(C)C)COC(C)(C)C)CC2)ccc1Nc1cc(-c2ccc(-n3cccn3)cc2)[nH]n1 | 66.5% (inactive) |
| CCOC(=O)c1c(Nc2ccccc2)nn2c(N)c(C#N)c(-c3ccc(OC)cc3)nc12 | 112% (inactive) |
| CN(C)CCCOc1c2ccccc2nc2c1oc1ccc(Cl)cc12 | 9.14% (active) |
| CNC(=O)c1cc(-c2ccc(NS(=O)(=O)c3ccc(C)cc3)cc2)nc2cccnc12 | 113% (inactive) |
| CCOC(=O)c1c(NCC(=O)Nc2ccc(Br)cc2)sc2c1CCCC2 | 28.9% (inactive) |
| CC(=O)Nc1cccc(Nc2nc(N[C@@H](C)c3ccccc3)c3ccccc3n2)c1 | -50.7% (active) |
| CN(C)S(=O)(=O)c1oc(-c2ccccc2)nc1C#N | 13.8% (inactive) |
| CCN1C(=O)N(CC)C2SC(N/N=C/C=C/c3ccccc3OC)=NC21 (stereo unspecified) | -9.85% (active) |
| COc1ccc(-c2nc(C#N)c(N3CCC(S(=O)(=O)N4CCOCC4)CC3)o2)cc1 | 117% (inactive) |
| Oc1ccc(CSc2nnc(-c3ccc(Cl)cc3)n2-c2ccccc2)c2cccnc12 | 23.6% (inactive) |
| COc1ccc([C@H]2[C@H](O)C(=O)N2c2cc(OC)c(OC)c(OC)c2)cc1F | -13% (active) |
| Nc1n[nH]c2cccc(C#Cc3cccc(NC(=O)c4cccc(OC(F)(F)F)c4)c3)c12 | 17.7% (inactive) |
